Test results from PubChem BioAssay AID460 (PCMD, 2006).
Out of some 58,000 compounds screened, about 100 (0.17%) were called active. Rule as the data show it: active = inhibition above about 45%; inactive = the rest. Many of the other results were omitted from the sample, so actives are more common in it than they were.

target: Procathepsin L (Homo sapiens) (UniProt P07711); experiment: blockers of CTSL protease activity – biochemical (AID 460); conditions: purified cathepsin L, fluorogenic substrate, fluorescence; active compounds read high;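 tested at 10 µM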;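 also: 0% = enzyme with no compound and 100% = no enzyme blank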
Sequence (P07711 114-288 limits assumed): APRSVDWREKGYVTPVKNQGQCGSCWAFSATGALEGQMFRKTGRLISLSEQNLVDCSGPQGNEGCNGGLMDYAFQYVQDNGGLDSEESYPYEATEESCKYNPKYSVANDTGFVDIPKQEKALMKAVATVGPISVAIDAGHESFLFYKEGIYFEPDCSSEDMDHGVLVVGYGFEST
Sequence (P07711 292-333 limits assumed): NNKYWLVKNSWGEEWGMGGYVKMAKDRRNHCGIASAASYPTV

inhibition, active:
Clc1ccccc1CSc1nnc(-c2ccco2)c(-c2ccco2)n1 49.7%

inhibition, inactive:
CCOc1cccc(C(=O)Nc2cccnc2)c1 -6.37%
COc1ccc(CCNC(=O)CSc2nnc(CNC(=O)c3cccs3)o2)cc1OC 3.37%
O=C(CCN1C(=O)C2C3C=CC(C3)C2C1=O)Nc1ccccc1F (configuration not stated) -4.07%
CCOC(=O)C1CCc2nc3ccccc3c(=O)n21 (configuration not stated) 17.4%
C=CCOc1nc2c(c(=O)n(C)c(=O)n2C)n1Cc1ccc(Cl)cc1Cl 31.1%
CCCC(C(=O)NCc1ccco1)N(C(=O)CNS(=O)(=O)c1ccccc1)C1CCCC1 (configuration not stated) 10.1%
COc1cc(-c2nn3c(-c4cccc(C)c4)nnc3s2)cc(OC)c1OC 0.7%
Cc1cnc(C(=O)OCC(=O)Nc2ccc(Cl)cc2Cl)cn1 -0.6%
CN(CCCC(=O)Nc1nccs1)S(=O)(=O)c1ccc(Cl)cc1 -4.71%
c1ccc(-n2ncc3c2ncn2c(C4CCCCC4)nnc32)cc1 1.98%
C=CCn1c(COc2ccccc2F)nnc1SCC(=O)N1CC(=O)Nc2ccccc21 2.58%
CCOc1cccc(=O)c2c(C)n(CC3CCCO3)c(C)c12 (configuration not stated) -0.25%
COc1ccc2occ(C(=O)c3ccc(N=C(C)N(C)C)cc3)c2c1 1.28%
COc1ccc(C2CC(c3ccc(C)cc3)Nc3nc(N)nn32)cc1 (configuration not stated) -0.09%
CCN(Cc1ccccc1)C(=O)CSc1nc(C)cc2c1C(=O)OC2 5.38%
Cc1ccc2nc3n(c(=O)c2c1)CCC3 14.4%
COc1ccc(C2CC(c3ccccc3)Nc3ncnn32)cc1 (configuration not stated) 20.2%
O=C(NCCCNC(=O)NC1CCCCC1)NC1CCCCC1 4.27%
O=C(/C(=N\O)n1cncn1)c1ccc(Br)cc1Br 5.57%
OC1CN=C2Sc3ccccc3N2C1 (configuration not stated) -0.84%
Cc1ccc(C2CC(c3cccc(Br)c3)n3nc(N)nc3N2)cc1 (configuration not stated) 19.9%
O=C(NC12CC3CC(CC(C3)C1)C2)N1CCCC(CO)C1 (configuration not stated) 2.74%
CCOCCOC(=O)C1=C(C)N(C)C(=O)NC1c1ccccc1F (configuration not stated) -0.79%
CCOC(=O)CCc1c(C)c2ccc(OCc3nn[nH]n3)c(C)c2oc1=O -20.7%
CN(C(=O)COc1ccccc1)c1nnc(-c2ccncc2)s1 -26.7%
COc1ccccc1-c1cc(C(=O)N2CCCCC2)no1 -3.35%
Cc1ccccc1-c1ccc(Nc2ccc(C(=O)N3CCOCC3)cc2)nn1 -0.35%
CCN(CC(=O)Nc1ccc2c(c1)OCCO2)Cc1cc(=O)oc2cc(C)c(C)cc12 0.7%
CCN(CC)CCCNC(=O)c1cc(-c2cccc(Cl)c2)on1 10.3%
N#Cc1c(NC(=O)CCCN2C(=O)c3ccccc3C2=O)oc(-c2ccccc2)c1-c1ccccc1 4.96%
C=CCc1cccc2cc(C(=O)OCC)c(=O)oc12 5.84%
Cc1ccc(C2(c3ccc(C)cc3)NC(=O)N(Cc3c(C)noc3C)C2=O)cc1 13.3%
Cc1ccc(N2C(=O)CC(NCc3ccc4c(c3)OCO4)C2=O)cc1Cl (configuration not stated) -2.37%
COc1cc(C2C(C#N)=C(C)NC3=C2C(=O)CC(C)(C)C3)ccc1O (configuration not stated) 4.18%
COc1ccc(-c2nc(CS(=O)CC(=O)NCc3ccccn3)c(C)o2)cc1 (configuration not stated) 32.3%
CCS(=O)(=O)N1CCN(C(=O)c2cccs2)CC1 3.99%
CCOC(=O)N1CCN(C(=O)CN(C2CCCCC2)S(C)(=O)=O)CC1 -8.17%
O=C(Nn1cc(C(=O)N2CCN(c3ccccc3F)CC2)c2ccccc2c1=O)c1cnccn1 -5.99%
c1ccc(CSc2nnc(-c3ccco3)c(-c3ccco3)n2)cc1 10.8%
CC1(C)Oc2ccc3ccc(=O)oc3c2/C(=C/NCCO)C1=O 14.3%
c1ccc(-c2noc(-c3cccs3)n2)nc1 0.38%
Cc1cc(NC(=O)c2cnn3cccnc23)n(-c2ccccc2)n1 1.38%
CC(C)n1c(C(O)c2ccccc2)nc2ccccc21 (configuration not stated) 2.15%
CCOC(=O)C(CC)Sc1ncnc2c1nnn2-c1ccc(F)cc1 (configuration not stated) 7.22%
O=C(CCCC(=O)N(CC(=O)NC1CCCC1)Cc1ccccc1Cl)Nc1ccccn1 9.21%
N#CC(C(=O)c1ccc(S(=O)(=O)N2CCCCCC2)cc1)c1nc2ccccc2[nH]1 (configuration not stated) -6.58%
O=C(CS(=O)(=O)c1cn(Cc2cccc(F)c2)c2ccccc12)N1CCCCC1 17.3%
CCOC(=O)C1(C(F)(F)F)N=C(N(C)C)OC(N(C)C)=N1 -0.15%
Cc1cc2cc(CNC(=O)c3ccc(S(=O)(=O)N4CCOCC4)cc3)ccc2[nH]1 4.06%
O=C(CCN1C(=O)COc2ccccc21)NCCCN1CCN(c2ccc(F)cc2)CC1 5.08%
CC12COC3(C(=O)Nc4ccc(Cl)cn4)CC1CCC32C (configuration not stated) 11.5%
O=c1cc(O)nc(SCc2ccccc2Cl)[nH]1 -2.97%
N#Cc1c2c(c(N3CCN(CCO)CC3)n3c1nc1ccccc13)CCCC2 10.1%
C=CCn1c(=N)n(CC(O)COc2ccc(OC)cc2)c2ccccc21 (configuration not stated) 0.78%
COC(=O)c1cc(S(=O)(=O)NC2CCN(Cc3ccccc3)CC2)cn1C -7.14%
C=CCN1C(=O)C(O)(CC(=O)c2ccc(Cl)cc2)c2ccccc21 (configuration not stated) 0.03%
CC(C)CCNC(=O)CN(C(=O)Cn1nnc(-c2ccc(F)cc2)n1)C1CCCC1 12.4%
Cc1cc(C)c(C(=O)CN2C(=O)CCC2=O)cc1C 5.02%
CC1CCc2c(sc3c2C2=NS(=O)(=O)CCN2C=N3)C1 (configuration not stated) 0.12%
CCOc1ccc(C(=O)Nc2ccncc2)cc1 21.4%
CCn1c(-c2cc(OC)ccc2OC)csc1=Nc1c(C)n(C)n(-c2ccccc2)c1=O -2.42%
